Laboratory results as given in PubChem BioAssay (NCATS).
Results filed as inconclusive are left out. The source made the active and inactive calls. Calls come from the whole dose curve; as a rule, active = well fitted curve in the direction sought with a large enough effect; inconclusive = small, poorly fitted or top-dose-only effect, or another doubt; inactive = no such curve, though single readings can be large; an effect the other way counts as inactive or inconclusive.

How the values were obtained:
[1] = target: Rap guanine nucleotide exchange factor 3 (Homo sapiens) (UniProt O95398); assay: Confirmatory qHTS for agonist of cAMP-regulated guanine nucleotide exchange factor 3 (EPAC1) (AID 1645881);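 note: EPAC1 catalysed release of BODIPY-GDP from Rap1B seen as fluorescence loss; 100% = effect of cAMP agonist control; nearly all actives have a fitted effect of over 75% in size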
[2] = target: Rap guanine nucleotide exchange factor 4 (Homo sapiens) (UniProt Q8WZA2); assay: Confirmatory qHTS for agonist of cAMP-regulated guanine nucleotide exchange factor 4 (EPAC2) (AID 1645884);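 note: nucleotide exchange releases bodipy-GDP from Rap1 and this lowers its fluorescence; % is set by controls: 0 for no effect and ±100 for the full control effect; nearly all actives have a fitted effect of over 65% in size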
[3] = target: Rap guanine nucleotide exchange factor 4 (Homo sapiens) (UniProt Q8WZA2); assay: Confirmatory qHTS for antagonist of cAMP-regulated guanine nucleotide exchange factor 4 (EPAC2) (AID 1645885); note: % is set by controls: 0 for no effect and ±100 for the full control effect; nearly all actives have a fitted effect of over 25% in size
[4] = target: Rap guanine nucleotide exchange factor 3 (Homo sapiens) (UniProt O95398); assay: Counterscreen qHTS for antagonist of cAMP-regulated guanine nucleotide exchange factor 3 (EPAC1) (AID 1645888);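 note: fluorescence loss as bound BODIPY-GDP is released from Rap1B; % of control where 0% means no effect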
In short: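 Rap1B–BODIPY-GDP (250 nM) with 50 uM GDP; compounds pin-transferred to 9.74 nM–152 uM final (activator) or from 7.32 nM upwards (inhibitor). Fluorescence Ex/Em 480/540 nm read at 5 and 30 min, then after adding cAMP or buffer, at room temperature.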

Chain of Rap guanine nucleotide exchange factor 3 (Homo sapiens) (O95398 whole entry, looked up): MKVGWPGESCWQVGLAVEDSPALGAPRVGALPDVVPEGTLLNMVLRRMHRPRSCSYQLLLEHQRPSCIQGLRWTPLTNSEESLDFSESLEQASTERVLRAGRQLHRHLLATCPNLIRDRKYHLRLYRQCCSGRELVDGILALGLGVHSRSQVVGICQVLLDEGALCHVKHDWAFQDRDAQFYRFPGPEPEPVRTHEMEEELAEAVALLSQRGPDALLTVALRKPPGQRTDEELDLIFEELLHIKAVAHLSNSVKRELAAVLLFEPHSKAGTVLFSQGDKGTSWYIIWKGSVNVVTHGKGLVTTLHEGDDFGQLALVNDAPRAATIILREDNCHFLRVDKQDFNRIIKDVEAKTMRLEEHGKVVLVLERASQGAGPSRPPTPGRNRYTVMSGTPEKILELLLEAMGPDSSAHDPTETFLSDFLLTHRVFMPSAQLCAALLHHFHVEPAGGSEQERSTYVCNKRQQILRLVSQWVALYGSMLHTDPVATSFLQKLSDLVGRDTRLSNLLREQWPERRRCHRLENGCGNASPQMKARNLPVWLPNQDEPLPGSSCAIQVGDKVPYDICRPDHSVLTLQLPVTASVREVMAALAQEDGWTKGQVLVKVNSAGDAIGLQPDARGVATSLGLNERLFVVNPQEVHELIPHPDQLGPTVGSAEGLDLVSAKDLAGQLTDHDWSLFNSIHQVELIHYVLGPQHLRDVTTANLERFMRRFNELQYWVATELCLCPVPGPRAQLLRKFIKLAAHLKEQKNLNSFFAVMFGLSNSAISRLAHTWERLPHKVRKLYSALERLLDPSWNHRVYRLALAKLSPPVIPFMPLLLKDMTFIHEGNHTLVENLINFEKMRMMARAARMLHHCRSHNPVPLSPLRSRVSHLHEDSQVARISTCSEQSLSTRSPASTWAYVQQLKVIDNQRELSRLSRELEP
Chain of Rap guanine nucleotide exchange factor 4 (Homo sapiens) (Q8WZA2 whole entry, looked up): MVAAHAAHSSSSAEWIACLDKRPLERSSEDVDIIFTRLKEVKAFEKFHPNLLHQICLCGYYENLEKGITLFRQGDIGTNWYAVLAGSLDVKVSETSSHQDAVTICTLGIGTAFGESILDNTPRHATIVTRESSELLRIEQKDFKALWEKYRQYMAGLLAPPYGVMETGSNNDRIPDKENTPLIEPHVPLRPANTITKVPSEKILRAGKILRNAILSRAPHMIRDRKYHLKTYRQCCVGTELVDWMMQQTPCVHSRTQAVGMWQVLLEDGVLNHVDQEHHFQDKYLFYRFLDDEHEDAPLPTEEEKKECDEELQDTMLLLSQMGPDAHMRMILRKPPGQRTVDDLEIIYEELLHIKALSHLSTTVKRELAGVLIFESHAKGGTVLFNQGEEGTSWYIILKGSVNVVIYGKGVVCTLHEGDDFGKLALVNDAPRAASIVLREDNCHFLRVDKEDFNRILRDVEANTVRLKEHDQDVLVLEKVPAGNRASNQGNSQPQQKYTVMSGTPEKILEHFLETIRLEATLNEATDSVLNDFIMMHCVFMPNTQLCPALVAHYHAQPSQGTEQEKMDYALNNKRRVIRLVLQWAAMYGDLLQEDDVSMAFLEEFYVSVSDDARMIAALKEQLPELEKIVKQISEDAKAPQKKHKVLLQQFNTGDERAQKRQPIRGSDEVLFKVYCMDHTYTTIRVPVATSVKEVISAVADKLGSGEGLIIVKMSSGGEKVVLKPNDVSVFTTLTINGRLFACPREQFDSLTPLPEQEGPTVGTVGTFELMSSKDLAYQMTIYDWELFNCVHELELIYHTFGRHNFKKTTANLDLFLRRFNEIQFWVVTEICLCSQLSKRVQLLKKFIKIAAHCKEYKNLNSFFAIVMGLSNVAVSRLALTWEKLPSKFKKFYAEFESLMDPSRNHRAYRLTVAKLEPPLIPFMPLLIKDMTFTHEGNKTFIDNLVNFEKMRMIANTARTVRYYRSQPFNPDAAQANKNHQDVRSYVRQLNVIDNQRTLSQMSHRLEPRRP

COc1ccc(S(=O)(=O)N2CCCCC2)cc1NC(=O)c1c(F)cccc1Cl
inactive: Potency [1] | Potency [2] | Potency [3]

O=S1(=O)CCOC[C@H](CC2CCCCC2)N1Cc1cccc(C(F)(F)F)c1
inactive: Potency [1] | activation [2] 4.69% [at 17.1 µM, percent relative to cAMP agonist control] | Potency [3]

Cc1ccc(N(Cc2cccs2)C(=O)c2ccc(Br)o2)cc1
inactive: Potency [1] | Potency [2] | Potency [3] | Potency [4]

CCCc1nc2ccc(C(=O)OC)cn2c1Cc1ccc(C)cc1
inactive: Potency [1] | Potency [2] | Potency [3] | Potency [4]

CC(c1ccccc1)n1cc2c(c1-c1ccccc1Br)c(=O)n(C)c(=O)n2C (stereo not drawn)
inactive: Potency [1] | Potency [2] | Potency [3] | Potency [4]
